Whole data set: some 35,000 sequences, median “fluorescence intensity (a.u.)” near 10,000, cut for the highest 2% near 52,000. The entries come from a sample that favours the highest values as a whole.
Target: T1, OsWOX13 (Oryza sativa, UniProt Q5QMM3 1-267)
T1 sequence: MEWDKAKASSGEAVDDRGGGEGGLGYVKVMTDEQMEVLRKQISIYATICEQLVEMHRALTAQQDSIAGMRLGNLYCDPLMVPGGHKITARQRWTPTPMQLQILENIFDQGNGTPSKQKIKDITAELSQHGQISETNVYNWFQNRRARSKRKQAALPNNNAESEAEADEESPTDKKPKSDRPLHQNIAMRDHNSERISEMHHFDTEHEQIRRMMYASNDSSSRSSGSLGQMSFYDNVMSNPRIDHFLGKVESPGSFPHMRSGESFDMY
Test: protein-binding microarray (RPBM); PBS, 2% BSA, 51.3 ng/ul salmon testes DNA, 50 uM zinc acetate, 200 nM TF, 25 C, 1 h; high values mean tight binding
Details: protein: recombinant; tags: N-terminal polyhistidine and DsRed monomer fusion (pET32a); label: CyDye5-dUTP incorporated in the synthesized complementary strand; 3' TTTTT single-stranded linker to array surface; dsDNA, one strand shown
Summary of the method: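 Polyhistidine-tagged DsRed fusions of transcription factors, joined at the N-terminus, were expressed in E. coli BL21-CodonPlus and isolated on Ni–NTA. They were incubated at 200 nM for 1 h at 25 °C on a custom Agilent array, double-stranded and BSA-blocked, in PBS with 2% BSA, salmon testes DNA and 50 µM zinc acetate. The binding signal is per-feature fluorescence intensity (arbitrary units) read on an Axon 4000B scanner after washing.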

Sequence | binding signal
TTTATAATAGTTAATATTTAATTGATCATTTGCTAATGAGCGGAGTCACCTAGTGCAG | 24900 fluorescence intensity (a.u.)
AGAAATTGTGTGATTTATTGTAGTGTGTAGAAATTTATAGCGGAGTCACCTAGTGCAG | 11700 fluorescence intensity (a.u.)
TCTAAATGATTGTTATTTTCTTTCCTATTGTAAAGTTCAACGGAGTCACCTAGTGCAG | 18900 fluorescence intensity (a.u.)
AATAGATTGATTGATTGATTGAATAATATAGATAGATTGACGGAGTCACCTAGTGCAG | 64400 fluorescence intensity (a.u.)
ACTAAAATTTGATAAAATTTATTTTGCCTATAATATAAACCGGAGTCACCTAGTGCAG | 6120 fluorescence intensity (a.u.)
TATTAATTACAGATTGACAAAACACAAGATTTGCCTGTATCGGAGTCACCTAGTGCAG | 61800 fluorescence intensity (a.u.)
TTTGGTTGGATTGGATTGGATTGGATTGGCTGCTTCCCTGCGGAGTCACCTAGTGCAG | 25000 fluorescence intensity (a.u.)
TTATAATTATTTGTGTTGCAATGTATGTTTTGTTTATATACGGAGTCACCTAGTGCAG | 9980 fluorescence intensity (a.u.)
TTATAATTAGAACTTTTATATGTGTGTTATGCACGACTTACGGAGTCACCTAGTGCAG | 4050 fluorescence intensity (a.u.)
TCCACTCAATCTTCTGTTTCTATTTCCCCGTAATCGAAGCCGGAGTCACCTAGTGCAG | 4630 fluorescence intensity (a.u.)
ATGATTGTTGGAGCAAGGCCCAGCCCAAGGTAGCGTACATCGGAGTCACCTAGTGCAG | 13400 fluorescence intensity (a.u.)
TAAGCCTAATTAGTCTATGATTAGCCATAAGTGCTACAGTCGGAGTCACCTAGTGCAG | 37800 fluorescence intensity (a.u.)
TCGATCACAAATTAATATTGTTTGCATACATACTCATATGCGGAGTCACCTAGTGCAG | 6200 fluorescence intensity (a.u.)
AAAGAGAACACATAATTGATTTGGAGCACCCAAATAATTTCGGAGTCACCTAGTGCAG | 15200 fluorescence intensity (a.u.)
CTCGAGGTCAAATCTTGATTAATTATGCTAATTAACGCGACGGAGTCACCTAGTGCAG | 16800 fluorescence intensity (a.u.)
TCTTTGTCAATCTTGTTTGGTTGCTCAAATCTTTTGGTGGCGGAGTCACCTAGTGCAG | 7260 fluorescence intensity (a.u.)
AGTGTAATTAACTTTCTTCTTCTCTCCAACTGCTTCAGCTCGGAGTCACCTAGTGCAG | 11200 fluorescence intensity (a.u.)
TTGAGTCTAATTAGTCCATGATTAGCCATAAGTGCTACAGCGGAGTCACCTAGTGCAG | 30600 fluorescence intensity (a.u.)
GTAGAGTAATTAAGTATATCCTTTTGTTCTAGTACATCGGCGGAGTCACCTAGTGCAG | 4870 fluorescence intensity (a.u.)
AGTGTGATTGATGCACAAACAAACAGCTCAAGTTGAGGCCCGGAGTCACCTAGTGCAG | 55400 fluorescence intensity (a.u.)
AAAATTTGTCAATAAATATATAGGCAGTCCCGGTCCGTTCCGGAGTCACCTAGTGCAG | 4490 fluorescence intensity (a.u.)

Sequence | binding signal
TTATAACACAAATAATATAATAGATATATAGACTGTTGTCCGGAGTCACCTAGTGCAG | 3650 fluorescence intensity (a.u.)
TAAACATCTGATTAGCTAAAAGTGTTTAATTAGATTTCCACGGAGTCACCTAGTGCAG | 21800 fluorescence intensity (a.u.)
TATTTAAATTCAAATTGAAATTCAAATTTAAATCGGATATCGGAGTCACCTAGTGCAG | 16800 fluorescence intensity (a.u.)
ATTGATTTTATTAAGTAACTGTGTGCTAATTAATTGTTCACGGAGTCACCTAGTGCAG | 28300 fluorescence intensity (a.u.)
TTCTAATTAGATTTGATAAAGTACTAATATTCATTTTGGTCGGAGTCACCTAGTGCAG | 63100 fluorescence intensity (a.u.)
TCTATAAATTGAACATGTTTCAAACCAGGCTTGCAAGTTGCGGAGTCACCTAGTGCAG | 15500 fluorescence intensity (a.u.)
TATATTTAATTATTGATTTGATGTAACCAATTTAGTATTACGGAGTCACCTAGTGCAG | 23400 fluorescence intensity (a.u.)
TAAGTAGATCGAAAATGTTTCAATCATTTAAATCAGGCGTCGGAGTCACCTAGTGCAG | 4180 fluorescence intensity (a.u.)
TTGATTTGATTGGGTTGGTTCCAAATTATATTCTGTGATTCGGAGTCACCTAGTGCAG | 57600 fluorescence intensity (a.u.)
GTAATTGCGGCCCATTAACCTAAATGGGCCGATCGAGTGGCGGAGTCACCTAGTGCAG | 4580 fluorescence intensity (a.u.)
GCAAGTGTGATTGATCATTACTTGCTTGGTCTGATGGTTGCGGAGTCACCTAGTGCAG | 48300 fluorescence intensity (a.u.)
TATTAATTGGATAAAGTCATCTATATTAATGTGGATAATACGGAGTCACCTAGTGCAG | 17600 fluorescence intensity (a.u.)
GTAATTATAATTTATTTTGTTATGAGTTGTTTTATCACTCCGGAGTCACCTAGTGCAG | 6220 fluorescence intensity (a.u.)
TGTCACATCACATCGATCATTGATTTCACTTTGATTCCTCCGGAGTCACCTAGTGCAG | 5220 fluorescence intensity (a.u.)
TTGGCCTTCAATCATTGACACTTGGACAGAACAAATCAATCGGAGTCACCTAGTGCAG | 26000 fluorescence intensity (a.u.)
TATTCAATAACTAAATTAATGCCTGATTTACGTTGTTCGTCGGAGTCACCTAGTGCAG | 17400 fluorescence intensity (a.u.)
AAAGTTAATCAAATTGACTAATTAGTGCTAGATATGTCCTCGGAGTCACCTAGTGCAG | 60600 fluorescence intensity (a.u.)
GTATAATTGACAGATGAATTTCACGCAAGAGTATATTGAGCGGAGTCACCTAGTGCAG | 55900 fluorescence intensity (a.u.)
CATAATTAAAATACTTAAAATATGTGCTCGTAATTATTTACGGAGTCACCTAGTGCAG | 6000 fluorescence intensity (a.u.)
GCCCACTCATAATTTCTCCCTTGATTTGTAAAGAAATAAGCGGAGTCACCTAGTGCAG | 16000 fluorescence intensity (a.u.)
ATGATTGAATCCTATAAAATCTTGTGAAATTCCTGTGAAACGGAGTCACCTAGTGCAG | 52800 fluorescence intensity (a.u.)
